Laboratory results: PubChem BioAssay (NCATS)
Records with an inconclusive call do not appear. Activity calls are given as the source filed them. Unless noted, calls come from the whole dose curve; as a rule, active = well fitted curve in the direction sought with a large enough effect; inconclusive = small, poorly fitted or top-dose-only effect, or another doubt; inactive = no such curve, though single readings can be large; an effect the other way counts as inactive or inconclusive.

Tests used:
[1] = qHTS for Activators of Parkin Expression: LOPAC Validation Assay (FLuc Reporter) (AID 720573;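 note: 0% = DMSO and 100% = positive control compounds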); details: Cell line, PRKN promoter firefly luciferase reporter, vehicle wells = 0, positive control = 100%; series mostly up to 46.1 µM
Outline: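 FLuc luminescence read-out from a neuronal line expressing a Parkin-promoter-driven coincidence reporter. Cells treated 24 h at 37 C, 5% CO2 with compounds at 7 concentrations; signal increase normalized to DMSO and positive control.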

[2] = target: T1, Hexokinase-4 (Homo sapiens) + Glucokinase regulatory protein (Homo sapiens) (UniProt P35557+Q14397); experiment: qHTS assay for inhibitors of recombinant human GCK-GKRP interaction: Diaphorase-coupled assay (AID 743205); details: G6PDH/diaphorase resorufin fluorescence; series mostly up to 57.5 µM
Outline: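 Resorufin fluorescence (525/590 nm), read each minute over 30 min, reports GCK activity coupled via G6PDH and diaphorase. Reaction: 10 nM GST-GCK, 10 nM FLAG-GKRP, 5 mM glucose, 0.4 mM ATP, 0.15 mM NADP+, 0.1 mM resazurin.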

[3] = target: T1, Hexokinase-4 (Homo sapiens) + Glucokinase regulatory protein (Homo sapiens); experiment: qHTS assay for inhibitors of recombinant human GCK-GKRP interaction: ADP-Glo assay (AID 743206); details: ADP-Glo luminescence, 60 min, 0% = vehicle-only wells with enzyme present; series mostly up to 76.9 µM;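 note: plate controls were DMSO plus enzyme for no effect and no enzyme for full effect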
Outline: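 Pin-transferred compounds meet a 15 nM GST-GCK/15 nM FLAG-GKRP/2 uM S6P mix (dispense concentrations). ATP is then added to 0.4 mM final with 5 mM glucose, and the reaction runs 60 min at room temperature. ADP is quantified luminescently.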

[4] = target: T1, Hexokinase-4 (Homo sapiens) + Glucokinase regulatory protein (Homo sapiens); experiment: qHTS assay for inhibitors of recombinant human GCK-GKRP interaction: HTRF assay (AID 743207); details: recombinant GCK-GKRP HTRF binding, 60 min; series mostly up to 57.5 µM;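 note: 0% = DMSO with GCK present and -100% = DMSO wells lacking GCK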
Outline: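 HTRF read-out (ex 320 nm; 615/665 nm emission) after 60 min RT equilibration of 5 nM GST-GCK, 5 nM FLAG-GKRP, 2 uM S6P, compound and anti-FLAG/anti-GST detection antibodies; signal normalized between DMSO wells with and without GCK.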

[5] = qHTS Assay for Identifying Gametocytocidal Compounds (AID 743244);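 note: % is set by controls: 0 for no effect and ±100 for the full control effect; actives lower the fluorescent signal which means gametocytes are killed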; details: P. falciparum 3D7 stage III-V gametocytes, alamarBlue, 72 h; max response: hits give low values
Outline: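 Viability read-out was resazurin reduction (alamarBlue, 24 h) measured at Ex 525/Em 598 nm. Beforehand, late-stage (III-V) 3D7 P. falciparum gametocytes at 20,000 cells/well were incubated with compound 72 h at 37C under 5% CO2.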

[6] = qHTS assay for measurement of the activity of small molecule inhibitors on Zika virus induced Caspase-3 activity in human iPSC derived neural progenitor cells (hNPCs) (AID 1224857); details: hNPCs ZIKV-induced caspase-3/7, Caspase-Glo luminescence, 6 h; series mostly up to 45.7 µM; note: % of control where 0% means no effect; nearly all actives have a fitted effect of over 65% in size
Outline: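 Percent inhibition of virus-induced caspase-3/7 luminescence (Caspase-Glo), scaled between uninfected cells and Zika-infected cells. hNPCs received compound 1 hr before ZIKV at 2 FFU/cell, with 6 hours infection at 37 C.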

[7] = qHTS assay for measurement of the activity of small molecule inhibitors on Zika virus induced Caspase-3 activity in human astrocytoma cells (AID 1224859); details: SNB-19 ZIKV-induced caspase-3/7, luminescence, 6 h; series mostly up to 45.7 µM;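 note: plate controls were ZIKV-infected untreated cells for no effect and uninfected cells for full effect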
Outline: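 Luminescent caspase-3/7 read-out (30 min reagent, room temperature) in human SNB-19 cells infected 6 h with ZIKV (2 FFU/cell) after 1 h compound pre-incubation; Data were normalised to uninfected and infected wells.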

[8] = qHTS assay for small molecule agonists of the antioxidant response element (ARE) signaling pathway measured by Nrf2-dependant transcriptional activity (AID 720636; active = well fitted curve in the direction sought with a large enough effect in the repeat runs; an effect the other way counts as inactive or inconclusive;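 note: HepG2 cells with an ARE-driven luciferase reporter; % of control where 0% means no effect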); details: ARE-luc HepG2, Nrf2 luciferase reporter, 16 h; series mostly up to 92.4 µM
Outline: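 Nrf2-dependent transcription is measured in ARE-luc HepG2 cells: compound is applied for 16 hr at 37 C after a 6 hr attachment period, and luciferase activity is quantified by luminescence using ONE-Glo.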

[9] = qHTS assay for small molecule antagonists of the retinoid-related orphan receptor gamma (ROR-gamma) signaling pathway - cell viability counter screen (AID 720652; active = well fitted curve in the direction sought with a large enough effect in the repeat runs; an effect the other way counts as inactive or inconclusive;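 note: CHO reporter cells with doxycycline-induced ROR-gamma expression; compound exposure lasted 16 hr before ATP read; % is set by controls: 0 for no effect and ±100 for the full control effect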); details: RORgamma reporter cell line viability counter screen; series mostly up to 92.2 µM
Outline: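 Cytotoxicity counter screen: intracellular ATP (CellTiter-Glo luminescence) measured in the doxycycline-induced CHO RORE-luciferase reporter line after 16 hr compound exposure at 37 C, 5% CO2.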

[10] = qHTS assay for small molecule agonists of the antioxidant response element (ARE) signaling pathway measured by Nrf2-dependant transcriptional activity - cell viability counter screen (AID 720653; active = well fitted curve in the direction sought with a large enough effect in the repeat runs; an effect the other way counts as inactive or inconclusive; note: % is set by controls: 0 for no effect and ±100 for the full control effect); details: ARE-bla HepG2 viability, CellTiter-Glo ATP luminescence, 16 h; max response: hits give low values
Outline: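 Cytotoxicity counter screen: intracellular ATP quantified by CellTiter-Glo luminescence in the same ARE-bla HepG2 plates, after 16 h compound exposure and a 2 h beta-lactamase substrate step.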

[11] = qHTS assay for cell viability of HEK293 cells (AID 743288); details: ATP luminescence (CellTiter-Glo), 18 h; max response: hits give low values; note: % is set by controls: 0 for no effect and ±100 for the full control effect; nearly all actives have a fitted effect of over 50% in size
Outline: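 ATP luminescence (CellTiter-Glo) reports metabolically competent cell number after parental HEK293 cells, 2,000/well, were treated with DMSO-dissolved compounds for 18 h at 37 C; reagent incubation 30 min, room temperature.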

[12] = qHTS assay for cell viability of the p53RE-bla HCT-116 cell line (AID 743292); details: p53RE-bla HCT-116 viability, ATP luminescence, 16 h; series mostly up to 95 µM; note: % is set by controls: 0 for no effect and ±100 for the full control effect; nearly all actives have a fitted effect of over 55% in size
Outline: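 ATP-based luminescence, 16 h compound exposure at 37 C, p53RE-bla HCT-116 cells at 4,000/well.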

T1 sequence (P35557 whole entry, looked up): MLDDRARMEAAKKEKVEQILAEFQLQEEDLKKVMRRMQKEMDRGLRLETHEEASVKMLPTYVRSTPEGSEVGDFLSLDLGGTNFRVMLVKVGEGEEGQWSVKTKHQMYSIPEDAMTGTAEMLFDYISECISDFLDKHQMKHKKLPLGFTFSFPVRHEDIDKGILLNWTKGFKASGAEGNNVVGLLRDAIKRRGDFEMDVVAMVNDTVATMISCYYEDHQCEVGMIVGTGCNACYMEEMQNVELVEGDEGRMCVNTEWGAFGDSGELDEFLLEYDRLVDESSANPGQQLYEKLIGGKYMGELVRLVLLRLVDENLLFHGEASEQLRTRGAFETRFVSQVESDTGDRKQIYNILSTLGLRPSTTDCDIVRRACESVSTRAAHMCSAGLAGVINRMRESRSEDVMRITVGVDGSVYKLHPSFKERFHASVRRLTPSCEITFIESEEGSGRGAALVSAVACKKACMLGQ
T1 sequence (Q14397 whole entry, looked up): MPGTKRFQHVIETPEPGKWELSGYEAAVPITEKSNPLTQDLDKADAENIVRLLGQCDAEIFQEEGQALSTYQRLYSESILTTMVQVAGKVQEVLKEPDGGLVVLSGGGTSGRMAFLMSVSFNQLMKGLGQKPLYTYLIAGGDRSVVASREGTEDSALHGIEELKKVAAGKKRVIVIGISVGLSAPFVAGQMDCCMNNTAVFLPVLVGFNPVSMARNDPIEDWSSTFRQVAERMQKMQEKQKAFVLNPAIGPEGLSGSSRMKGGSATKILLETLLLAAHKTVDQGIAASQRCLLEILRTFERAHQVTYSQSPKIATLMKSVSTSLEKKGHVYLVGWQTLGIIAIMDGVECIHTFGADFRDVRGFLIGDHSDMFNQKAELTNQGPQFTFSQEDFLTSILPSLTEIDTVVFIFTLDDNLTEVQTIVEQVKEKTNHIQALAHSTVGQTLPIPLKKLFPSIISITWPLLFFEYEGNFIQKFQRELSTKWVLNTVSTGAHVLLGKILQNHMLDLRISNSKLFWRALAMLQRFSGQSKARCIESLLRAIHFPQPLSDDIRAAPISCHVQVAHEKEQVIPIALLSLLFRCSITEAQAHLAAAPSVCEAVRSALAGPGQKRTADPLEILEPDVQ

C[N+](C)(C)CC#CCN1CCCC1=O
inactive: outcome [1] | Potency [2] | outcome [3] | outcome [4] | max response [5] -2.31% | Potency [6] | outcome [7]

CCN1C[C@@]2(COC)C3[C@@H](OC)C4[C@H]1C3([C@@H]1C[C@@]3(O)[C@H](OC(=O)c5ccccc5)[C@@H]1[C@]4(OC(C)=O)[C@@H](O)[C@@H]3OC)[C@H](OC)C[C@H]2O
inactive: Potency [6]

O=[N+]([O-])c1cc(O)c(O)c([N+](=O)[O-])c1
inactive: outcome [1] | Potency [2] | outcome [3] | outcome [4] | max response [5] -6.67% | Potency [6] | outcome [7]

Clc1cc(I)cc(Cl)c1NC1=NCCN1
inactive: outcome [1] | Potency [2] | outcome [3] | outcome [4] | Potency [6] | outcome [7]

Cc1cc([C@@H]2CCCN2C)on1
inactive: outcome [1] | Potency [2] | outcome [3] | outcome [4] | Potency [6] | outcome [7]

Nc1cc2c(ncn2CCOCP(=O)(O)O)c(=O)[nH]1
inactive: Potency [6]

NCCc1c[nH]c2ccc(C(N)=O)cc12
inactive: outcome [1] | Potency [2] | outcome [3] | outcome [4] | max response [5] 47.6% | Potency [6] | outcome [7]

CN1CCc2cc(O)cc3c2[C@H]1Cc1ccc(O)c(O)c1-3
inactive: outcome [1] | Potency [2] | outcome [3] | outcome [4] | max response [5] 32.9% | Potency [6] | outcome [7]

NNC(N)=O
inactive: outcome [1] | Potency [8] | Potency [9] | max response [10] 4.7% | Potency [2] | outcome [3] | outcome [4] | max response [5] 14.6% | max response [11] -7.58% | Potency [12] | Potency [6] | outcome [7]

O=C1CC[C@@]2(O)C3Cc4ccc(O)c5c4C2(CCN3CC2CC2)[C@H]1O5 (stereo not given in full)
inactive: outcome [1] | Potency [2] | outcome [3] | outcome [4] | Potency [6] | outcome [7]
